Compounds without any hit were thinned out: in the full panel of roughly 83,000, 20% have a hit.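 Cells were grown in 96-well plates and exposed to the test compound at a single concentration for 48 hours; results are reported as percent growth, with values below 10 considered active.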 Unmarked numbers belong to inactive results. Active and inactive are the calls of the source.
Tested on: NCI-H322M lung
Assay: NCI-60 one-dose screen, 48 h (100 = growth as untreated, 0 = no growth, -100 = all killed)
Settings: 10 µM unless noted

Row | Structure (SMILES) | growth
1 | O=C(Cc1ccc(F)c(Cl)c1)Nc1cc(C2(C(F)(F)F)CC2)nn1CC1CCCCC1 | 9.83% (active)
2 | O=C(S)CNC(=O)c1ccccc1 | 95.1%
3 | COc1cc(CCC[P+](c2ccccc2)(c2ccccc2)c2ccccc2)c(OC)c(OC)c1OC | 83.3%
4 | COc1cc2cc(Oc3ccc(NC(=O)Nc4ccc(Cl)c(C(F)(F)F)c4)cc3)c(C)nc2cc1OCCN1CCOCC1 | 61.1%
5 | Cc1cc2nc3cc(C)c(N)cc3[n+](-c3ccccc3)c2cc1N | 93.8%
6 | CN1CCN(c2ccc(-c3cc4c(Nc5ccc(F)c(Cl)c5)ncnn4c3)cc2)CC1 | 32.9%
7 | COc1ccc(S(=O)(=O)n2cc(C3OC(c4cc(OC)c(OC)c(OC)c4)=NN3C(C)=O)c3ccccc32)cc1OC (stereo not drawn) | 98%
8 | COc1nc2ccc(C)cc2cc1-c1nc2c(cnn2-c2ccccc2)c(=O)[nH]1 | 95.9%
9 | Cc1cccc2c3c(sc12)C(c1ccc(Cl)cc1)C(C#N)=C(N)O3 (stereo not drawn) | 49.1%
10 | CN(C)c1ccc2nc3ccc(=[N+](C)C)c([N+](=O)[O-])c-3sc2c1 | 42.2%
11 | Cc1ccc(C(=O)N/N=C/c2cccc(Oc3ccccc3)c2)cn1 | 82.3%
12 | Cc1c(C(=O)N[C@@H](Cc2ccccc2)C(=O)C(=O)NCc2ccc(F)cc2)[nH]c2ccccc2c1=O | 98.8%
13 | Cc1c(C(=O)NCCCc2ccccc2)sc2ncc(-c3ccc(Br)cc3)n12 | 100%
14 | COc1ccc(-c2conc2-c2ccccc2)cc1 | 46.3%
15 | Cc1ccccc1C(=O)NN | 90.6%
16 | CCS(=O)(=O)c1ncnc2nc[nH]c12 | 106%
17 | CCCCC[C@H](O)C/C=C1/C(=O)C=C[C@@H]1C/C=C\CCCC(=O)O | 91.1%
18 | C=C1CC[C@H](C(C)C)[C@@H]2[C@H]1[C@H]1CC(=C)[C@@H](O)CC[C@@](C)(O)[C@@H]2O1 | 95.4%
19 | COc1ccc(-c2[nH]c3ccc(OC)cc3c2/C=C(\C#N)S(=O)(=O)c2ccccc2)cc1 | 53.5%

Row | Structure (SMILES) | growth
20 | COc1ccc(C(=O)n2nc(-c3ccccc3)nc2N)cc1OC | 89.1%
21 | O=c1ccn(Cc2cn(-c3c4ccccc4nc4ccccc34)nn2)c(=O)[nH]1 | 99.2%
22 | CC/C=C\C[C@@H](O)C/C=C1/C(=O)C=C[C@H]1C/C=C\CCCC(=O)OC | 12%
23 | CCCCn1c(=O)c(-c2cc(-c3ccc(Cl)cc3)nc(-c3ccc(Cl)cc3)c2)cc2cc(Cl)ccc21 | 96%
24 | Cc1nc2cnc(N)c(C#Cc3cncc(C(=O)Nc4ccc(CN5CCN(C)CC5)c(C(F)(F)F)c4)c3)c2nc1C | -5.35% (active)
25 | O=C1/C(=C/c2ccc(F)cc2)Sc2c(Br)cccc21 | 72.6%
26 | Cc1ccc(-c2nc(N3CCN(C(=O)c4ccc(OC(F)(F)F)cc4)CC3)c3ccccc3n2)cc1 | 93%
27 | CCOC(=O)c1c2c(n(-c3ccc(C#N)cc3)c1-c1ccccc1)C=CCC2 | 91.6%
28 | CCOc1c(B(O)O)cccc1-c1nc2ccc3[nH]ncc3c2c2c1CCCC2 | 109%
29 | CCOC(=O)C1=C(N)Oc2c(sc3c(CC)cccc23)C1c1ccc(F)cc1 (stereo not drawn) | 67.2%
30 | CCCCCCn1c(-c2ccc(C(=O)O/N=C(\N)c3ccc4ccccc4c3)cc2)nc(-c2ccccc2)c1-c1ccccc1 | 83.6%
31 | C=C(C)C1CCC2(C)OC2C1 (stereo not drawn) | 94.9%
32 | Clc1ccc(C(/C=C/c2sc(Cl)nc2Cl)=N/Nc2cc(Cl)cc(Cl)c2)cc1 | 99.9%
33 | c1ccc2c(-c3nc(-c4c[nH]c5ccncc45)cs3)c[nH]c2c1 | 79.1%
34 | c1ccc(CO[C@H]2CO[C@H]3[C@@H]2OC[C@@H]3Oc2ccc(Nc3ncnc4ccsc34)cc2)cc1 | 93.1%
35 | COc1cc2cc(Oc3ccc(NC(=O)Nc4ccc(Cl)c(Cl)c4)cc3)c(C)nc2cc1OCCN1CCOCC1 | 105%
36 | Cc1nc2ccccc2c(/C=C/c2ccccc2)c1C(=O)/C=C/c1ccc(C(F)(F)F)cc1 | 2.79% (active)
37 | CCOC(=O)c1nc(Nc2ccc(C(C)=O)cc2)sc1C | 96.2%
38 | CCOC(=O)Nc1ccc(-c2nc(-c3cccc(OCCN4CCOCC4)c3)c(-c3ccnc(Br)c3)[nH]2)cc1 | 58%

Source: PubChem BioAssay (NCI)
